Casp6 inh: inhibitors of human caspase-6; P55212; purified caspase-6, Z-VEID-R110 cleavage fluorescence; inhibition, % at 12.5 µM; actives 0.53% (n = 350,000);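 active = mean inhibition across replicates at least about 35%, with every replicate also reaching that limit, limit read from the data; inconclusive = only one of the two criteria met; inactive = neither criterion met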
Target sequence (P55212 24-179 limits assumed): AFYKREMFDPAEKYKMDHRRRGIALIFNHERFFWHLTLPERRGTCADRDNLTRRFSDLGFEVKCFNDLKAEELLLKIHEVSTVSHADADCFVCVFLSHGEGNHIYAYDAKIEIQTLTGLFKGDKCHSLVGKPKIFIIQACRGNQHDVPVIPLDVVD
Target sequence (P55212 194-293 limits assumed): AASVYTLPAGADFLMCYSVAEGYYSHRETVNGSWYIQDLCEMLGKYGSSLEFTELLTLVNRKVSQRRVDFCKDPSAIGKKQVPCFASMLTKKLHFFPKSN
HIV Env fusion: HIV envelope-mediated fusion inhibition | actives 1.1% (n = 360,000) | HeLa-JRFL Env/CEM21 cell fusion, luciferase | inhibition, % at 12.3 µM;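 active = mean replicate inhibition score of at least 50 and every replicate individually at or above 50; inconclusive = only one of the two criteria met; inactive = mean below 50 and not all replicates reaching 50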
NSD2 inh: NSD2 (human) methyltransferase inhibition; O96028; NSD2 peptide methylation, AlphaScreen, 120 min; inhibition, % at 12.5 µM; actives 0.54% (n = 310,000); AID 743445; in the data active = inhibition above about 50%
ALR inh: inhibitors of human sulfhydryl oxidase ALR | P55789 | actives 3.8% (n = 290,000) | purified ALR, DTT oxidation, H2O2 HRP-luminol luminescence | inhibition, % (test concentration not listed);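 active = mean replicate inhibition above about 79%, with every replicate also reaching it, limit read from the data; inconclusive = only one of the two criteria met; inactive = mean below limit and not every replicate reaching it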
Target sequence (P55789 whole entry, looked up): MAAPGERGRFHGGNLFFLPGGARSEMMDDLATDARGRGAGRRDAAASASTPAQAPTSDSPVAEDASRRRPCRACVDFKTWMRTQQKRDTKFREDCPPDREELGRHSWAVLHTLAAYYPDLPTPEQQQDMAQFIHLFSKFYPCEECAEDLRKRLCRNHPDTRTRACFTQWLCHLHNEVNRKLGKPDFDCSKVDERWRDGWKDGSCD
PglD DTNB: inhibitors of Campylobacter jejuni PglD acetyltransferase; purified PglD enzyme, DTNB colorimetric CoA detection; inhibition, % at 12.5 µM; actives 0.098% (n = 360,000); AID 602405; in the data active = inhibition above about 16%, passing the limit was not always enough; inconclusive = no clear call, values can overlap the other calls
CFTR F508del cor: correctors of CFTR F508del function in bronchial epithelial cells; CFBE cells, YFP halide quenching; stimulated with forskolin plus potentiator P3; % fluorescence drop versus neutral controls; activity (quench increase), % at 7.58 µM; actives 0.36% (n = 350,000); AID 720511;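 active = mean added fluorescence quench of at least 8% versus neutral control, with both replicates also reaching 8%; inconclusive = only one of the mean or replicate conditions met; inactive = mean below 8% and not both replicates reaching 8%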;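 note: cells transiently co-express mutant CFTR-F508del with the halide-sensitive YFP; corrector assay measuring rescue of mutant channel to the surface after 24 h compound exposure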
AlphaScreen art: interferes with AlphaScreen signal, flagging NSD2 false positives. shares compounds with NSD2 inh. AlphaScreen artifact counterscreen, preloaded methylated H4 peptide. AC35, µM (titrated, usually from 10 µM). actives 9.4% (n = 1,500). AID 1053174; call rule not given here
Numbers stand for hits; 0 = inactive; ? = inconclusive; - = no result shown. Sampled rows, rich in hits. Any-hit rate of the full collection: about 4.1%.

SMILES	Casp6 inh	HIV Env fusion	NSD2 inh	ALR inh	PglD DTNB	CFTR F508del cor	AlphaScreen art
O=C(c1cc(-c2ccc(Cl)cc2)n(-c2ccc(Cl)cc2)n1)N1CCOCC1	-	-	58	0	0	-	0
Cc1nn(C)c(Cl)c1/C=C/C(=O)O	0	0	-	0	-	0	-
COc1ccc(NC(=O)C2CCCCN2N)cc1OC (stereo unspecified)	-	0	0	0	0	-	-
Cc1nc(-c2ccc3c(c2)OCCCO3)cs1	0	0	0	0	-	0	-
COc1ccc(NC(=O)CC2C(=O)NCCN2C(=O)c2ccc(N(C)C)cc2)cc1 (stereo unspecified)	0	0	64	0	0	0	0
CCCC(=O)Nc1ccc2c(c1)C(=O)N(C)C[C@@H](OC)[C@H](C)CN(Cc1ccccc1OC)[C@H](C)CO2	0	-	-	-	0	0	-
COCCNC(=O)C[C@H]1C[C@H]2c3cc(NC(=O)Nc4ccc(F)cc4)ccc3O[C@H]2[C@H](CO)O1	-	0	-	-	0	0	-
CCN1CCCC1CNc1ncnc2c1[nH]c1ccc(Cl)cc12 (stereo unspecified)	-	-	54	0	0	-	0
CCN(CC)C(=O)CSc1ncnc2c1nnn2-c1ccc(F)cc1	-	-	0	0	0	-	-
O=C1C(=Cc2ccco2)CCC1=Cc1ccco1	88	-	141	-	0	0	0
C[C@@H]1CN([C@H](C)CO)C(=O)c2cc(NC(=O)Nc3ccc4c(c3)OCO4)ccc2O[C@@H](C)CCCCO[C@H]1CN(C)C(=O)Cc1ccccc1	0	0	-	-	0	0	-
CN(Cc1c(O)ccc2c1oc(=O)c1ccccc12)C1CCCCC1	-	0	75	0	0	-	0
COc1ccc(S(=O)(=O)Nc2ccc3c(c2)C(=O)N([C@@H](C)CO)C[C@@H](C)[C@H](CN(C)Cc2ccncc2)O3)cc1	0	-	-	-	0	0	-
CCCc1cc(=O)[nH]c(SCc2cc(=O)oc3cc(C)c(C(C)C)cc23)n1	0	0	78	0	-	-	0
C[C@@H]1CCCCO[C@H](CN(C)CC2CC2)[C@H](C)CN([C@H](C)CO)C(=O)c2cc(NC(=O)C3CCCCC3)ccc2O1	0	0	-	-	0	0	-
O=C(CCc1ccccc1)NCCCN1CCOCC1	-	0	98	0	0	-	0
CN(C)CCC(=O)N1C/C(=C/c2ccccc2)C(=O)/C(=C\c2ccccc2)C1	0	75	50	-	-	0	0
Cc1ccc(-n2cccc2/C=C2/C(=N)N3C(=NC2=O)SN=C3S(C)(=O)=O)cc1Cl	-	0	127	0	0	-	0
CSc1ncccc1C(=O)Nc1nc2c(C)cccc2s1	0	0	104	0	-	0	0
O=C(O)c1ccc(NS(=O)(=O)c2ccc3c(c2)C2C=CCC2C(c2ccccc2F)N3)cc1 (stereo unspecified)	47	0	159	-	-	0	0
O=C(CCN1CCCCC1)NCC[C@H]1CC[C@@H](NC(=O)C2CCCCC2)[C@H](CO)O1	0	0	-	-	-	0	-
COc1ccc(NC(=O)N(C)C[C@H]2Oc3c(NC(=O)c4ccc(-c5nccs5)cc4)cccc3C(=O)N([C@@H](C)CO)C[C@H]2C)cc1	0	0	-	-	0	0	-
COc1c(F)c(F)c(C(=O)O)c(Nc2cc(C)cc(C)c2)c1F	0	0	0	0	0	0	-
COc1ccc(NS(=O)(=O)c2cccc(C(=O)N3CCCCCC3)c2)cc1	0	0	64	0	0	0	0
Cc1ccc(S(=O)(=O)N/N=C\c2cc3c(cc2Br)OCO3)cc1	-	0	0	-	0	-	-
SMILES	Casp6 inh	HIV Env fusion	NSD2 inh	ALR inh	PglD DTNB	CFTR F508del cor	AlphaScreen art
CC1CCC2(CC1)Nc1ccccc1C(=O)N2c1ccccc1 (stereo unspecified)	-	0	0	0	0	-	-
COc1ccc2c3c([nH]c2c1)[C@@H](CO)N(C(=O)CN(C)C)CC31CCN(Cc2ccccc2Cl)CC1	0	-	-	-	-	0	-
O=C(O)c1ccc(-n2cccc2/C=N\NC(=O)c2cc3cc(Br)ccc3o2)cc1	64	0	58	87	0	0	0
CC(C)NC(=O)Nc1ccc2c(c1)CC(=O)N([C@@H](C)CO)C[C@@H](C)[C@H](CN(C)Cc1ccncc1)O2	0	-	-	-	0	0	-
CCC(=O)N1CCN(c2ccc(Cl)cc2NC(=O)c2ccc(Br)o2)CC1	-	0	119	0	0	-	0
O=C(COc1ccc(S(=O)(=O)N2CCCC2)cc1)Nc1ccc(F)cc1	0	0	68	0	0	0	0
CN1C(=O)c2cc(NC(=O)Nc3ccccc3)ccc2OC[C@H]2O[C@H](CC(=O)O)CC[C@H]21	-	0	-	-	0	-	-
O=C(Nc1ccc(O)cc1)C1CC=CCC1 (stereo unspecified)	-	0	126	99	0	-	0
C[C@H](CO)N1C[C@H](C)[C@@H](CN(C)Cc2ccc(-c3ccccc3)cc2)Oc2c(NS(=O)(=O)c3ccc(Cl)cc3)cccc2C1=O	-	0	-	-	0	0	-
CO[C@H]1CN(C)C(=O)c2ccc(NC(=O)C3CCOCC3)cc2OC[C@@H](C)N(Cc2cccnc2)C[C@@H]1C	0	-	-	-	0	0	-
COc1cccc(NC(=O)N2C[C@H](O)COC[C@H]3O[C@@H](CC(=O)NC4CCC4)CC[C@@H]32)c1	0	-	-	-	0	0	-
Cn1c(SCc2ccccc2C#N)nc2ccccc2c1=O	0	0	100	0	0	0	0
Nc1c(/C=C2/C=CC(=O)C(O)=C2)c(=O)nc2sc(CC(=O)N3CCOCC3)nn12	0	0	114	-	0	0	3.6µM
COc1ccc2c3c(n(C)c2c1)[C@@H](CO)N(Cc1ccccc1)CC31CN(S(C)(=O)=O)C1	-	-	-	-	-	0	-
O=C(Nc1ccccc1C(=O)O)c1cncc(Br)c1	-	0	68	0	0	-	0
O=S(=O)(c1ccc2c(c1)nc1n2CCC1)N1CCOCC1	-	0	92	0	0	-	0
CNCc1ccccc1OCc1ccc(F)cc1	0	0	60	0	-	-	0
Cc1ccc(Nc2nnc(SCC(=O)Nc3ccc(S(=O)(=O)N4CCOCC4)cc3)s2)cc1	-	0	62	-	0	-	0
CCCN1C(=O)c2cc(C(=O)O)ccc2C1O (stereo unspecified)	0	0	-	0	0	0	-
c1ccc(CCN2CN=C(Nc3nc4ccccc4s3)NC2)cc1	0	0	64	0	-	0	0
O=C(C[C@@H]1CC[C@@H]2[C@H](COC[C@H](O)CN2S(=O)(=O)c2ccccc2)O1)Nc1ccc(-c2ccccc2)cc1	0	-	-	-	0	0	-
COc1ccc(-n2ncc3c(NCCCn4ccnc4)ncnc32)cc1	0	0	121	0	0	-	0
O=C1/C(=C/c2ccccc2)CN(C(=O)CCN2CCOCC2)C/C1=C\c1ccccc1	0	0	68	-	-	0	0
C[C@@H]1CCCCO[C@@H](CN(C)C(=O)NC2CCCCC2)[C@@H](C)CN([C@H](C)CO)C(=O)c2cc(NC(=O)Nc3ccc4c(c3)OCO4)ccc2O1	0	0	-	-	0	0	-
COCC(=O)N(C)C[C@@H]1Oc2cc(-c3ccccc3)ccc2S(=O)(=O)N([C@H](C)CO)C[C@H]1C	0	0	-	-	0	0	-
O=C(C[C@@H]1CC[C@H](NC(=O)C2CC2)[C@@H](CO)O1)NCC1CC1	0	0	-	-	0	0	-
C=CCOCC(O)Cn1c(N2CCCC2)nc2c1c(=O)n(C)c(=O)n2C (stereo unspecified)	0	0	53	0	0	0	0
Cc1oc(-c2cccs2)nc1CN1CCN(C2CCCC2)C(CCO)C1 (stereo unspecified)	0	0	52	0	0	0	0
CNS(=O)(=O)c1cc(NC(=O)CCCNC(=O)c2ccc(Cl)cc2)ccc1C	0	0	67	0	0	0	0

Compound activity as filed in PubChem.
